Source: PubChem (National Center for Advancing Translational Sciences (NCATS))
AmpC inh detg – blocks E. coli AmpC beta-lactamase in detergent assay | P00811 | AmpC hydrolysis of nitrocefin, absorbance 480 nm, 0.01% Triton | Potency, µM (titrated, usually from 114 µM), hits mostly inhibitors | hit rate 0.041% among 370,000; further: nearly all actives have a fitted effect of over 25% in size
Target sequence (P00811 whole entry, looked up): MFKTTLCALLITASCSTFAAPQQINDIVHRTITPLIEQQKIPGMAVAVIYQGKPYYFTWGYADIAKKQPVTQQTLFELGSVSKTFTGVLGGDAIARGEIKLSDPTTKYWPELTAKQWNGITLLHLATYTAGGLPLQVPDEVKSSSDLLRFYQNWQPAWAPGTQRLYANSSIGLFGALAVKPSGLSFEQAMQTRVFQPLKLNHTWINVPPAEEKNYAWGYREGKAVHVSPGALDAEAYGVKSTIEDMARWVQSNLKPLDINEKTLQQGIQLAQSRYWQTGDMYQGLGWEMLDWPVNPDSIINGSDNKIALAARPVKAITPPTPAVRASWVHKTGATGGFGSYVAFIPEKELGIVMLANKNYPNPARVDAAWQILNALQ
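AmpC (5.3 nM in the dispensed reagent) in 20 mM phosphate pH 7.0 with 0.01% (detergent screen) or 0.0001% Triton X-100 was preincubated with compounds for 15 min at room temperature. Nitrocefin was then added from an 800 uM solution, and hydrolysis was followed at 480 nm.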
Giardia FBPA inh-1 – inhibitors of Giardia lamblia fructose-1,6-bisphosphate aldolase; A8B2U2; purified Giardia FBPA; Potency, µM (highest dose often 59.6 µM), actives largely listed as inhibitors; hit rate 0.71% among 290,000; AID 2451; further: nearly all actives have a fitted effect of over 55% in size
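40 nM FBPA preincubated 10 min at RT with compound (up to 57.5 uM final), then substrate plus GAPDH/TPI/NAD/arsenate coupling and diaphorase/resazurin added. Fluorescence read after 20 min at RT, 525/598 nm.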
SARS PLP yeast – SARS-CoV PLP inhibition in yeast; AID 485353; S. cerevisiae expressing SARS-CoV PLpro, growth rescue; Potency, µM (series often up to 32.9 µM), actives largely listed as activators; hit rate 0.19% among 330,000; calls by dose curve; further: nearly all actives have a fitted effect of over 55% in size
AmpC no deterg – inhibitors of E. coli AmpC beta-lactamase without detergent; P00811; AmpC nitrocefin hydrolysis, absorbance 480 nm, 0.0001% Triton; Potency, µM (highest dose often 57.1 µM), usual class: inhibitors; hit rate 0.52% among 330,000; AID 485341; further: nearly all actives have a fitted effect of over 20% in size
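AmpC (5.3 nM in the dispensed reagent) in 20 mM phosphate pH 7.0 with 0.01% (detergent screen) or 0.0001% Triton X-100 was preincubated with compounds for 15 min at room temperature. Nitrocefin was then added from an 800 uM solution, and hydrolysis was followed at 480 nm.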
NS1 inh – inhibitors of influenza NS1 protein function; Potency, µM (highest dose often 46.1 µM); hit rate 0.4% among 270,000; calls by dose curve; further: actives are rising curves; nearly all actives have a fitted effect of over 50% in size
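OD600 was taken as the measure of yeast growth restored by compound in an NS1-expressing S. cerevisiae strain. Cells had been washed out of glucose medium and diluted 1:100 into galactose -URA medium, pH 6.0.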
Giardia growth – blocks growth of Giardia lamblia trophozoites. shares compounds with Giardia FBPA inh-1. hit rate 5% among 1,500. Potency, µM (series often up to 57.5 µM), hits mostly inhibitors. Giardia lamblia trophozoite growth inhibition;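 further: trophozoites exposed to compound for 48 h at 37 °C; nearly all actives have a fitted effect of over 70% in size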
Mammal cell tox – counter-screen for Giardia aldolase inhibitors: mammalian cell toxicity; hit rate 4% among 1,500; Potency, µM (series often up to 57.5 µM), actives largely listed as inhibitors; AID 2786; mammalian cell viability counter-screen, qHTS; shares compounds with Giardia FBPA inh-1;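 further: Chinese hamster ovary cells used as mammalian cytotoxicity surrogate; viability measured as cellular ATP by luminescence; compound exposure lasted 48 h before reading; nearly all actives have a fitted effect of over 60% in size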
Giardia FBPA inh-2 – confirmation of Giardia fructose-bisphosphate aldolase inhibitors. Potency, µM (series often up to 57.5 µM), hits mostly inhibitors. purified Giardia aldolase enzyme activity, qHTS. hit rate 5% among 1,500. AID 2787. shares compounds with Giardia FBPA inh-1; further: nearly all actives have a fitted effect of over 45% in size
Rabbit aldolase – rabbit FBP aldolase inhibition by Giardia aldolase hits | shares compounds with Giardia FBPA inh-1 | AID 2794 | Potency, µM (top dose mostly 57.5 µM), usual class: inhibitors | Rabbit muscle FBPA enzyme inhibition, selectivity counter-screen | hit rate 4% among 1,500; further: nearly all actives have a fitted effect of over 60% in size
GAPDH coupling – counter-screen for Giardia aldolase inhibitors: GAPDH coupling enzyme. shares compounds with Giardia FBPA inh-1. GAPDH coupling enzyme counterscreen, biochemical, qHTS. Potency, µM (doses to about 57.5 µM), hits mostly inhibitors. hit rate 6% among 1,500; further: nearly all actives have a fitted effect of over 55% in size
A number is an active result; – = inactive; ? = inconclusive; · = no result given; [ ] = remark or other dose. Compounds with a hit are over-represented: about 1.4% of the library has one in this group of screens. Unless noted, the call rests on the fitted dose curve; in most records, active means well fitted curve in the direction sought with a large enough effect; inconclusive means small, poorly fitted or top-dose-only effect, or another doubt; inactive means no such curve, though single readings can be large; an effect the other way counts as inactive or inconclusive.

SMILES	AmpC inh detg	Giardia FBPA inh-1	SARS PLP yeast	AmpC no deterg	NS1 inh	Giardia growth	Mammal cell tox	Giardia FBPA inh-2	Rabbit aldolase	GAPDH coupling
CC(=O)Nc1ccc(NC(=O)C(C)Oc2ccc(Cl)cc2Cl)cc1 (stereo not given)	–	–	?	–[2.29 µM]	–	·	·	·	·	·
COCc1nnc(NC(=O)c2ccc(S(=O)(=O)N3CCCc4ccccc43)cc2)o1	–	18µM	–	–	·	–[10.4 µM]	–	–	–	–
Cc1cccc(-n2cnc(C(=O)O)c2)n1	–	20µM	–	–	–	–[10.4 µM]	–	–	–	–
C=CCc1cccc(/C=N/NC(=O)CNc2ccccc2)c1O	–	–	·	·	–	·	·	·	·	·
CNCCCNC(=O)c1ccc(/C=N/O)nc1	–	16µM	–	–	·	–	–	–	–	–
CCN1CCN(C(=S)c2ccc(OC)cc2)CC1	–	4.5µM	–	–	–	–	–	–	–	–
CC(C)c1ccc(/C=N/N2CCCCC2)cc1	–	14µM	–	–	·	–[10.4 µM]	–	–	–	–
O=C(CCNS(=O)(=O)c1ccccc1)N1CCOCC1	–	·	?	–	–	·	·	·	·	·
C1CCCCCC(=NNc2nn[nH]n2)CCCCC1	–	16µM	–	–	–	–	–	–	–	–
COc1ccc(CNC(=O)c2cc(-c3ccc(Br)s3)nc3ccccc23)cc1	–	·	·	·	·	·	·	·	·	·
CCCCOc1ccc(C(=O)N2CCN(c3ccc(N4CCOCC4)nn3)CC2)cc1	?	·	–	–	·	·	·	·	·	·
COC(=O)CSc1nnc([C@H](Cc2ccccc2)NC(=O)OC(C)(C)C)o1	–	–	–	–	–	·	·	·	·	·
CC(C)n1c(=O)[nH][nH]c1=S	–	18µM	–	–	–	–[10.4 µM]	–	–	32µM	–
O=C(N/N=C/c1ccccn1)c1cc(C2CC2)[nH]n1	–	17.7µM	–	–	–	?	–	–	–	–
O=C1NC(=O)N(Cc2ccccc2)C(=O)/C1=C\C=C\c1ccco1	–	–	–	–	·	·	·	·	·	·
CCN(CC)S(=O)(=O)c1ccc(C(=O)Nc2nnc(CSC)o2)cc1	?	16µM	–	–	·	18µM	–	–	–	–
Cc1ccc(C(C(=O)NC2CCCC2)N(C(=O)Cc2cccs2)c2cccc(C)c2C)o1 (stereo not given)	–	–	–	–	–	·	·	·	·	·
S=c1[nH]nc(CCCc2n[nH]c(=S)o2)o1	–	0.5µM	–	–	–	–	–	?	–	–
CCC(=O)Nc1ccc(Cl)c(NC(=O)c2cccnc2)c1	–	–	–	–	–	·	·	·	·	·
COc1ccc(OCc2nc3ccccc3n2C(C)c2ccccc2)cc1 (stereo not given)	–	·	·	·	·	·	·	·	·	·
CC1CN(c2nnnn2-c2ccccc2)CC(C)O1 (stereo not given)	–	–	–	–	–	·	·	·	·	·
COc1cccc(NC(=S)Nc2ccc(O)cc2)c1	–	18µM	–	–	–	–	–	–	–	–
CC(=O)Nc1ccc(S(=O)(=O)Nc2nccc(/C=C/c3ccc(Cl)cc3)n2)cc1	?	–	–	–	–	·	·	·	·	·
CN1C(c2ccc(F)cc2)=CS/C1=C(\C#N)c1nnc2n1-c1ccccc1SC2	–	–	–	–	–	·	·	·	·	·
COc1ccc(NC(=O)C2CC(=O)N/C(=N/N=C/c3ccccc3)S2)cc1 (stereo not given)	–	–	–	–	–	·	·	·	·	·
Cc1nc(N)sc1-c1csc(Nc2ccccc2)n1	–	–	–	–	–	·	·	·	·	·
COC(=O)c1ccccc1-n1cc2c(c1-c1cccc(C)c1)c(=O)n(C)c(=O)n2C	–	·	·	·	·	·	·	·	·	·
